The values that follow come from PubChem BioAssay (Tox21).

Inconclusive results are not listed. Activity calls are given as the source filed them. Unless noted, calls follow the shape of the full dose curve.

The nature of test [1]: Nuclear factor erythroid 2-related factor 2/antioxidant responsive element (Nrf2/ARE) small molecule agonists: qHTS cell viability counter screen in human keratinocytes (AID 1919968; active = well fitted curve in the direction sought with a large enough effect in the repeat runs; an effect the other way counts as inactive or inconclusive; also: nearly all actives have a fitted effect of over 55% in size). An outline of the steps:
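Parallel cytotoxicity read: KeratinoSens HaCaT cells, compound treatment 23 h, viability by CellTiter-Fluor fluorescence 1 h post-reagent.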
In general terms: qHTS replaces the single test concentration by a dilution series.

Test [2] is described as follows: Nuclear factor erythroid 2-related factor 2/antioxidant responsive element (Nrf2/ARE) small molecule agonists: luciferase reporter gene qHTS assay in human keratinocytes (AID 1919969; also: nearly all actives have a fitted effect of over 35% in size). (In a reporter assay the amount or activity of a reporter protein is the signal.)
Test [3] addresses Gonadotropin-releasing hormone receptor (Homo sapiens) (UniProt P30968). As to the kind of experiment: Human gonadotropin-releasing hormone receptor (GnRHR) small molecule agonists, calcium flux assay in GnRHR-HEK293 cells (AID 1920063). Also: nearly all actives have a fitted effect of over 35% in size. An outline of the steps:
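Calcium flux, agonist mode, human GnRHR stably integrated in HEK293; dye 1 h at 37 C before compound; Ex/Em=480/540 kinetic read, 3 min; 15 concentrations, triplicate.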
(In general: Calcium flux is commonly read through the fluorescence of an indicator in the cells.)

In test [4] the target is KiSS-1 receptor (Homo sapiens) (UniProt Q969F8). Kind of test: Human kisspeptin (KISS1R) small molecule agonists, calcium flux assay in KISS1R-HEK293 cells (AID 1920064; active = well fitted curve in the direction sought with a large enough effect in the repeat runs; an effect the other way counts as inactive or inconclusive). An outline of the steps:
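Triplicate 15-concentration series were applied to dye-loaded human KISS1R HEK293 cells, and agonist-evoked calcium fluorescence was captured for 3 min.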

A short description of test [5]: G protein-coupled receptor (GPCR) small molecule agonists, calcium flux assay: HEK293 wild type cell line counter screen (AID 1920065). An outline of the steps:
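Non-specific calcium responders were flagged by adding DMSO-dissolved compounds to dye-loaded cells and reading 480/540 nm fluorescence each second for 3 min; ATP served as positive control.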

A short description of test [6]: p53 small molecule agonists, cell-based qHTS assay with human liver microsomes (AID 1963577). An outline of the steps:
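p53RE-bla cells, 4,000/well, compound added after 5 h, with human liver microsomes 0.5 mg/mL and NADPH 0.5 mg/mL final; 16 h at 37 C, then LiveBLAzer 2 h RT, fluorescence.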

Test [7] is described as follows: p53 small molecule agonists, cell-based qHTS assay with rat liver microsomes (AID 1963578). An outline of the steps: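 p53RE-bla cells, 4,000/well, pre-incubated 5 h, then given compounds plus rat liver microsomes (0.5 mg/mL final) and NADPH (0.5 mg/mL final). Incubation 16 h at 37 C; beta-lactamase reporter read by LiveBLAzer fluorescence after 2 h at room temperature.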

Test [8] can be described thus: p53 small molecule agonists, cell-based qHTS assay with human liver microsomes: qHTS cell viability counter screen (AID 1963579). Also: nearly all actives have a fitted effect of over 45% in size. An outline of the steps: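 p53RE-bla cells, 4,000/well, dosed 5 hours after plating, with human liver microsomes (0.5 mg/mL final) plus NADPH (0.5 mg/mL final), 16 hours at 37 C. Viability read as CellTiter-Glo luminescence after 30 min at room temperature.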

Test [9] in a line: p53 small molecule agonists, cell-based qHTS assay with rat liver microsomes: qHTS cell viability counter screen (AID 1963580). Also: nearly all actives have a fitted effect of over 45% in size. An outline of the steps: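 Cytotoxicity counter screen: intracellular ATP read by CellTiter-Glo luminescence in the p53 reporter wells. HCT-116 p53RE-bla cells were treated for 16 h at 37 C alongside rat liver microsomes and NADPH, each 0.5 mg/mL final.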

Test [10] in a line: p53 small molecule agonists, cell-based qHTS assay: qHTS cell viability counter screen (AID 1963581). Also: nearly all actives have a fitted effect of over 45% in size. An outline of the steps: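 Multiplexed with the reporter read, a CellTiter-Glo step (30 min, room temperature) gauges ATP-based viability of HCT-116 p53RE-bla cells after 16 h compound incubation at 37 C.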
Test [11] is described as follows: p53 small molecule agonists, cell-based qHTS assay (AID 1963582; active = well fitted activation curve with a large enough effect in the signal ratio in the repeat runs, not every such curve was filed as active; the % refers to the signal ratio). An outline of the steps:
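Beta-lactamase reporter cells (p53RE-bla) treated with compounds for 16 h at 37 C; FRET substrate, 2 h, room temperature; fluorescence intensity.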

The target in test [12] is 5-hydroxytryptamine receptor 2A (Homo sapiens) (UniProt P28223). Kind of test: 5-hydroxytryptamine receptor 2A (HTR2A) small molecule antagonists, cell-based qHTS assay (AID 1963586). Also: nearly all actives have a fitted effect of over 45% in size. An outline of the steps: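 CHO cells stably expressing human HTR2A were plated for 18 h at 37 C, then loaded with calcium dye for 1 h. Compounds were preincubated 5 min at room temperature before DOI (4 nM solution) was added. Kinetic fluorescence was read for 3 min.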
Sequence of 5-hydroxytryptamine receptor 2A (Homo sapiens) (P28223 whole entry, looked up): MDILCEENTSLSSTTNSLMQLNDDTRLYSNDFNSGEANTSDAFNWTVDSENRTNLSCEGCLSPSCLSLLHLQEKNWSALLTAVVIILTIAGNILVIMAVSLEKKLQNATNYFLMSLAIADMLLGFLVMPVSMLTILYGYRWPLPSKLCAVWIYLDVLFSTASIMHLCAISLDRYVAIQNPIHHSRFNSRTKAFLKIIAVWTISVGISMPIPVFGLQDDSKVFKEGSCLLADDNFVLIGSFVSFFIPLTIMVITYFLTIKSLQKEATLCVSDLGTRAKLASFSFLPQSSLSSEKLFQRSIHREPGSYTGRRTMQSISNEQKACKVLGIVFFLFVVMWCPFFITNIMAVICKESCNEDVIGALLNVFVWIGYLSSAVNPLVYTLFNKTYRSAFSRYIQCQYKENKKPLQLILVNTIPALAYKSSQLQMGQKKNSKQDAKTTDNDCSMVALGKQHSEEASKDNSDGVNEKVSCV

The target is the same in test [13]. Kind of test: 5-hydroxytryptamine receptor 2A (HTR2A) small molecule agonists, cell-based qHTS assay (AID 1963587). Also: nearly all actives have a fitted effect of over 30% in size. An outline of the steps:
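Kinetic calcium-flux fluorescence (2 min, 1 sec intervals) after compound addition in agonist mode. HTR2A-CHO cells were cultured 18 h, then dye-loaded 1 h at 37 C.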

Test [14] addresses Muscarinic acetylcholine receptor M1 (Homo sapiens) (UniProt P11229). As to the kind of experiment: Cholinergic receptor muscarinic 1 (CHRM1) small molecule antagonists, cell-based qHTS assay (AID 1963588). Also: nearly all actives have a fitted effect of over 40% in size. Also: potency is read from the fitted curve at half-maximal effect. An outline of the steps: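 Compounds were tested at 15 concentrations in three independent runs. Dye-loaded CHRM1-CHO cells were exposed 5 min at room temperature before stimulation by acetylcholine added at 50nM. Intracellular calcium was read kinetically on FDSS for 3 min.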

Test [15] shares this target. As to the kind of experiment: Cholinergic receptor muscarinic 1 (CHRM1) small molecule agonists, cell-based qHTS assay (AID 1963589). Also: nearly all actives have a fitted effect of over 35% in size. An outline of the steps: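 qHTS, 15-point titration, 3 independent runs: compounds pin-transferred onto dye-loaded CHRM1-CHO cells (human M1), calcium fluorescence followed every second to detect agonism.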
Test [16] can be described thus: cAMP Responsive Elements (CRE) small molecule agonists, cell-based qHTS assay (AID 1963590). An outline of the steps:
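Quantitative HTS for CRE agonists: HEK 293T CRE-bla cells, overnight plating, 3 h compound incubation at 37 C/5% CO2, then 2 h room-temperature LiveBLAzer B/G FRET substrate loading.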

Test [17] in a line: cAMP Responsive Elements (CRE) small molecule antagonists, cell-based qHTS assay (AID 1963591; active = well fitted inhibition curve with a large enough effect in the signal ratio in the repeat runs, not every such curve was filed as active; the % refers to the signal ratio). An outline of the steps:
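Fluorescence intensity from cleaved LiveBLAzer B/G substrate (2 h, room temperature) quantified CRE-bla activity in HEK 293T cells exposed 3 h to compound with 0.25 uM final NKH477.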

Test [18] addresses Beta-2 adrenergic receptor (Homo sapiens) (UniProt P07550). Kind of test: Adrenergic beta2 receptor (ADRB2) small molecule antagonists, cell-based qHTS assay (AID 1963592). Also: series mostly up to about 92 µM; nearly all actives have a fitted effect of over 50% in size. An outline of the steps:
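Assay format: CHO-ADRB2 cells, 18-20hr seeding at 37C/5% CO2, then compound plus 1nM isoproterenol agonist mix for 0.5hr RT. Homogeneous time-resolved fluorescence cAMP detection after 1hr, expressed as 665/615 nm ratio.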

The target in test [19] is D(2) dopamine receptor (Homo sapiens) (UniProt P14416). Kind of test: Dopamine D2 receptor (DRD2) small molecule agonists, cell-based qHTS assay (AID 1963594). Also: nearly all actives have a fitted effect of over 35% in size. An outline of the steps:
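cAMP accumulation in DRD2-HEK293 cells measured by HTRF after 1 h detection; compounds added 10 min before NKH477 (200nM […]) forskolin-analogue stimulation, 30 min at room temperature, with Ro20-1724 present at 0.1 mM final.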

Test [20] shares this target. As to the kind of experiment: Dopamine D2 receptor (DRD2) small molecule antagonists, cell-based qHTS assay (AID 1963595; active = well fitted inhibition curve with a large enough effect in the signal ratio in the repeat runs, with a control signal flat; the % refers to the signal ratio). An outline of the steps:
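Antagonism was scored as restored cAMP in HEK293-DRD2 cells. These cells were stimulated with 200 nM NKH477 and 12 nM quinpirole for 30 min at room temperature, in the presence of 0.1 mM Ro20-1724.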

Sequence of KiSS-1 receptor (Homo sapiens) (Q969F8 whole entry, looked up): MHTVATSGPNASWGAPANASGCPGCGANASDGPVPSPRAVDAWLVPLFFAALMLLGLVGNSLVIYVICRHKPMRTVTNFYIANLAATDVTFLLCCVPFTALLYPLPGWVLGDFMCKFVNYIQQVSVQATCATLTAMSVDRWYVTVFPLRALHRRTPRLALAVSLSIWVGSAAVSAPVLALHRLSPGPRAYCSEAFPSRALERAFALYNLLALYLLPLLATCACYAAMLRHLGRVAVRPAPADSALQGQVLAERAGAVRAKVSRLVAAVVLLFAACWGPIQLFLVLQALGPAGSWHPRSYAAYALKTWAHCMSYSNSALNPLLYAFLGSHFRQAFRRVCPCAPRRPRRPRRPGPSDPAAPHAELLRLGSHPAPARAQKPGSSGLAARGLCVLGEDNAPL
Sequence of Gonadotropin-releasing hormone receptor (Homo sapiens) (P30968 whole entry, looked up): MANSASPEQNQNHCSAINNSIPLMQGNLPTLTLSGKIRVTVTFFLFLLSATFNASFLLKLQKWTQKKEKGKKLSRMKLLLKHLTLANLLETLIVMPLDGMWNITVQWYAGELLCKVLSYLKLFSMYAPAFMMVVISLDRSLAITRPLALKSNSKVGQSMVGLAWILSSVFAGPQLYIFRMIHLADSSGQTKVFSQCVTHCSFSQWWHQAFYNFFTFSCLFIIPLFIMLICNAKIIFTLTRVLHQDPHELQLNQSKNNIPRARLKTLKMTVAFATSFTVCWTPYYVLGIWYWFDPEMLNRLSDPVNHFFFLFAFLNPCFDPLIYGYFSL
Sequence of Muscarinic acetylcholine receptor M1 (Homo sapiens) (P11229 whole entry, looked up): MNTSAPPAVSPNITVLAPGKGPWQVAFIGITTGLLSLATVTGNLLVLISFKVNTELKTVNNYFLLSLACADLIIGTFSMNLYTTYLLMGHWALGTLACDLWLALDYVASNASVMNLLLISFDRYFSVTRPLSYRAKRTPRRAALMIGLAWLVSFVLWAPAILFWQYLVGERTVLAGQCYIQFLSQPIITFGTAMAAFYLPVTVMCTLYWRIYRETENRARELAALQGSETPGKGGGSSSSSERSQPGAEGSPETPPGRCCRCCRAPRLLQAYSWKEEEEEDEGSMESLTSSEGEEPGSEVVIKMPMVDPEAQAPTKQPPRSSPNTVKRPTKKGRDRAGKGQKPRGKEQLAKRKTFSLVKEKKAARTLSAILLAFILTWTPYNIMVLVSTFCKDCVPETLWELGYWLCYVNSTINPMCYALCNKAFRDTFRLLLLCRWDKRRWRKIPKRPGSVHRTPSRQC
Sequence of D(2) dopamine receptor (Homo sapiens) (P14416 whole entry, looked up): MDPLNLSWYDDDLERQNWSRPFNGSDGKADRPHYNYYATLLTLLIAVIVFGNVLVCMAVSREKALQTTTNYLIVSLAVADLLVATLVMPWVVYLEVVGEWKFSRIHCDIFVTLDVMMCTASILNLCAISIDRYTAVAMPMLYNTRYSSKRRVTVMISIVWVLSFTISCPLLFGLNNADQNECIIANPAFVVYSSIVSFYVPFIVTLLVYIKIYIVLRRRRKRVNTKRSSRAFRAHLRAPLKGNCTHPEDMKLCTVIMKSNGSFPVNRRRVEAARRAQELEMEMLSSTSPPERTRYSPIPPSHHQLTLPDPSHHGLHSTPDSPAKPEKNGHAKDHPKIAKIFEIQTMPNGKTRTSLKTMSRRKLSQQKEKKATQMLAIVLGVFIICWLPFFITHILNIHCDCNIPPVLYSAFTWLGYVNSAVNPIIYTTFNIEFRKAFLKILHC
Sequence of Beta-2 adrenergic receptor (Homo sapiens) (P07550 whole entry, looked up): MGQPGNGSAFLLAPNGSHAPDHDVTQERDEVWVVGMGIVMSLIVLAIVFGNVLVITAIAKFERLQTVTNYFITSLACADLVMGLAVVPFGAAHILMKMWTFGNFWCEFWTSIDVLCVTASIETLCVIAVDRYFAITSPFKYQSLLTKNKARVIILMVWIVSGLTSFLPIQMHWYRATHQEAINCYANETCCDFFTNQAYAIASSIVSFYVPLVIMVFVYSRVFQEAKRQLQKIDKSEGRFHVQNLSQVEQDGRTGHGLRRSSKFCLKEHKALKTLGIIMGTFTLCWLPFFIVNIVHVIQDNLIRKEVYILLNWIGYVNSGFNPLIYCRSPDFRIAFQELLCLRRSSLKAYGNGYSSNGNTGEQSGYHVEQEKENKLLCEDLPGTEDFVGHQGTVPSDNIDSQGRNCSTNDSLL

Consider `C[C@H]1C[C@@H](O)CC(C)(C)C1`, for which the Potency entry in test [1], in [2], in [3], in test [4], in [5] and in test [6] was “inactive” each time. For the same compound, the Potency entry in test [7], in test [8], in [9], in [10], in [11] and in test [12] was “inactive” throughout. Further, the Potency entry in test [13], in [14], in test [15], in [16], in test [17] and in [18] was “inactive” in each case. Besides, the Potency entry in test [19] and in test [20] was “inactive” in each case.

With `CC/C=C\CCOC(=O)CCCCC`, the Potency result in test [1], in [2], in test [3], in test [4], in [5] and in test [6] was “inactive” in each case. The Potency entry in test [7], in [8], in test [9], in test [10], in test [11] and in test [12] was “inactive” throughout. Moreover, the Potency result in [13], in test [14], in test [15], in [16], in test [17] and in test [18] was “inactive” throughout. Moreover, the Potency result in test [19] and in test [20] was “inactive” throughout.

As to `O=Cc1ccc([N+](=O)[O-])cc1`, the Potency entry in test [1], in [2], in [3], in [4], in [5] and in [6] was “inactive” throughout. Further, the Potency result in test [7], in [8], in [9], in [10], in test [11] and in test [12] was “inactive” in each case. Besides, the Potency result in [13], in [14], in test [15], in test [16], in test [17] and in test [18] was “inactive” in each case. The Potency entry in test [20] is “inactive”.

As for `O=[N+]([O-])c1ccccc1CCO`, the Potency result in test [1], in [2], in test [3], in test [4], in test [5] and in [6] was “inactive” each time. Further, the Potency entry in [7], in test [8], in [9], in [10], in test [11] and in test [12] was “inactive” each time. Further, the Potency entry in test [13], in test [15], in test [16], in [17], in [18] and in [19] was “inactive” each time. The Potency result in test [20] is “inactive”. Also, the Potency in test [14] was 1.1 nM (active).

As for `C1CCCNCCC1`, the Potency entry in test [1], in test [2], in test [3], in [4], in test [5] and in [6] was “inactive” in each case. For the same compound, the Potency result in test [7], in [8], in [9], in test [10], in test [11] and in [12] was “inactive” in each case. Further, the Potency result in test [13], in test [14], in [15], in test [16], in [17] and in test [18] was “inactive” throughout. Also, the Potency result in [19] and in test [20] was “inactive” in each case.

`CC1OC1C1CCC2(C)OC2C1` (centres undefined): the Potency entry in test [1], in test [2], in [3], in test [4], in test [5] and in test [6] was “inactive” in each case. For the same compound, the Potency result in [7], in [8], in [9], in test [10], in [11] and in test [12] was “inactive” each time. The Potency entry in test [13], in [14], in test [15], in [16], in test [17] and in [18] was “inactive” each time. Moreover, the Potency result in test [19] and in test [20] was “inactive” throughout.

For `Cc1ccc(C(=O)C(=O)O)cc1C`, the Potency result in test [1], in [2], in test [3], in [4], in test [5] and in [6] was “inactive” in each case. For the same compound, the Potency entry in test [7], in [8], in test [9], in test [10], in test [11] and in test [12] was “inactive” throughout. The Potency entry in test [13], in [14], in test [15], in [16], in test [17] and in [18] was “inactive” in each case. Besides, the Potency entry in test [19] and in test [20] was “inactive” in each case.
